# Source: the supplement of paper PMC11417369
# ± gives the standard deviation of the averaged measurements. In all, about 25,000 sequences were measured (“ln(normalized median fluorescence intensity)”: median about 10, highest 2% from about 12 on). This excerpt belongs to a sample that is enriched for the highest values.
# System: PfAP2-G AP2 domain (GST-tagged)
# Test: gcPBM binding intensity (ln(normalized median fluorescence intensity)); higher = stronger DNA binding
# Outline: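 GST-tagged P. falciparum DNA-binding domains, expressed in E. coli (about 25 μg on average), were applied for 1 h to an Agilent 4 × 180k array of primer-extended double-stranded 36-bp intergenic genomic probes plus negative controls. The binding buffer was 1× PBS with 1% milk, 0.2 mg/ml BSA, 0.5% salmon testes DNA and 0.03% Triton X-100. Bound protein was detected with Alexa488 anti-GST antibody and scanned at 488 nm. Binding intensity is the highest Masliner-normalised natural-log median intensity across replicate spots of either probe orientation.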
row,Sequence,gcPBM binding intensity (ln)
1,TTTTCTTTTTTCTGTTGTACTAAAAATAATTTTGTA [XGTACX_site5171],11.3 ± 0.87
2,TATAATAAAATATTTTGTACGTATATTTTAATATTT [XGTACX_site2582],11.2 ± 0.72
3,GCTATATATTACAATCGTACAATATATATATATATA [XGTACX_site6730],10.8 ± 0.68
4,AATTATATATTATCATGTACAAATATAGTAATACAA [XGTACX_site6845],10.7 ± 0.4
5,AACACGCACAGACACACACACAAAAATGATTAAAAA [CACACA_site7195],10.6 ± 0.67
6,TCTTGAAAAAGAATCAATCGGTCGACAAAAAAAAAA [CACACA_negctrl_site1099],10.4 ± 0.24
7,AGAAAAAAAAAAAGTACACACATATAATATATATAT [CACACA_site2973],11.6 ± 1.2
8,TTTTTTTTATTAAAAAGTACTAAACAAATTATATAT [XGTACX_site121],11.1 ± 0.73
9,GACATATTCCCCCCCACACACACACCCACATACATA [CACACA_site2302],11.8 ± 0.71
10,TTATATATTTTTAGGTGTACTTTTTTTTTTTTTTTT [XGTACX_site8164],11.7 ± 0.91
11,AAATTATAATATAATACACACATAAAAAAAAAATCA [CACACA_site3634],9.975 ± 0.049
12,ATAAACAGATAAAAGGGTACACACATATATACATGT [XGTACX_site452],11.4 ± 0.84
13,TAATATTTTTTGTGTACACATATATATATATATATA [CACACA_site5504],11.7 ± 0.88
14,ATGACTTACATATATAGTACTTTGTTTTGGAGTTGC [XGTACX_site94],10.8 ± 0.45
15,AAATTTTAATTAGACTGTACACATTTTAGAATAATT [XGTACX_site4819],11.6 ± 0.92
16,ATATAAATATGACACACACACAAAAAAAATAAAGAC [CACACA_site6208],10.3 ± 0.2
17,TATATTTTATATTGGTGTACAATTTTTTTTTTTTTT [XGTACX_site4291],11.4 ± 0.91
18,AGTATGTAAATGTGCCATATATATATTAAATACATA [CACACA_negctrl_site14],10.1 ± 0.23
19,TAAAAATAAAGAAAATGTACATAAATAATAATACAT [XGTACX_site2278],11.2 ± 0.69
20,TCTATAAAGGAATATACACACATATATATATATATA [CACACA_site410],9.9 ± 0.32
21,TATTTTTTTAATAACTGTACTTTTTTGTCAAATGGA [XGTACX_site4179],11.7 ± 1.2
22,ATATATATATATTTATGTACATATACATAATGTATA [XGTACX_site6387],11.2 ± 0.76
23,AAAGTATAAATAAATACACACATATTTATTTATATA [CACACA_site7375],9.96 ± 0.2

row,Sequence,gcPBM binding intensity (ln)
1,TTATTTTTTTTTTTTTGTACACAATTTGACACATTA [XGTACX_site7983],11.5 ± 0.91
2,TATAAATATTATAATTGTACATATTATAAAAATTTT [XGTACX_site2719],11 ± 0.75
3,AAAAATAAATATATATGTACACATATGTATACAATA [XGTACX_site4692],11.6 ± 0.97
4,TATATATATATATGTTGTACAAAAATGTAAAATATA [XGTACX_site7761],11.1 ± 0.57
5,TATATTTATTATAACACACACATATATATATTATAT [CACACA_site1061],9.905 ± 0.064
6,TATGATTTTAATGAAACACACAATTTTATGTTAATA [CACACA_site311],9.82 ± 0.11
7,ATGCATATAACTACGTGTACAAATATACACAAATAC [XGTACX_site8811],11.4 ± 0.86
8,TTCCTTAATCAATATTGTACTTTTTATAAATTTAGT [XGTACX_site3678],11.4 ± 0.85
9,TTAGTTTATTGGTACTGTACTTTTTTTTTCTCCATT [XGTACX_site8618],11.9 ± 0.91
10,TGTATGTATGTATTATTTGTTATTTTAATTTTTTTG [TGCATGCA_negctrl_site256],10.36 ± 0.085
11,AATGTACAAATACGTACACACATATTTATATTTATA [CACACA_site6833],11.6 ± 0.99
12,TGAAATTTATAATAGTGTACAAAGAAAAAAAAAAAA [XGTACX_site4965],11 ± 0.78
13,ATAACATAAGGAAATACACACATATATAAGTATATA [CACACA_site778],10.02 ± 0.021
14,TTACATATTATACGAAGTACGTACAAATACTTATAT [XGTACX_site8598],11.7 ± 0.81
15,CCCCCCCACGAACACACACACATACATACCACATAT [CACACA_site7149],12 ± 1
16,TTTATGTAATATACATGTACAGAATATAAAATATAT [XGTACX_site6906],11 ± 0.54
17,TTGTTCTATTTAAGTAGTACATACACACACATATAC [XGTACX_site8484],11.5 ± 0.71
18,CGTTAAAGGGAATGTATACACACGTTTCTCTATGTT [CACACA_site1198],10.2 ± 0.16
19,TATTATCTGTAGTGTACACATATTATATAGTACTTT [CACACA_site4582],11.8 ± 1
20,AAATAAAATAAAAGCACACAAAATGTAAATAATTAT [CACACA_site2775],10.01 ± 0.035
21,AAATAAATCTTATGCACACAAATAATTAATTAAACA [CACACA_site1693],10.06 ± 0.014
22,TATTCCCCCAAACACACACACACACCCACATACCAC [CACACA_site2304],11.1 ± 0.78
